How the values were obtained:
Assay in all cases: log2 ratio of Biotin-Ahx-Ub-VS probe labelling (fragment/DMSO); higher = less target engagement (more negative = stronger competition), active = hit call of the paper (q ≤ 0.05, log2 ratio ≤ -1)
Conditions in all cases: compound concentration: 200 uM; treatment time: 3 h
USP42 = biological target: T1, USP42 (UniProt Q9H9J4)
T1 sequence (whole entry): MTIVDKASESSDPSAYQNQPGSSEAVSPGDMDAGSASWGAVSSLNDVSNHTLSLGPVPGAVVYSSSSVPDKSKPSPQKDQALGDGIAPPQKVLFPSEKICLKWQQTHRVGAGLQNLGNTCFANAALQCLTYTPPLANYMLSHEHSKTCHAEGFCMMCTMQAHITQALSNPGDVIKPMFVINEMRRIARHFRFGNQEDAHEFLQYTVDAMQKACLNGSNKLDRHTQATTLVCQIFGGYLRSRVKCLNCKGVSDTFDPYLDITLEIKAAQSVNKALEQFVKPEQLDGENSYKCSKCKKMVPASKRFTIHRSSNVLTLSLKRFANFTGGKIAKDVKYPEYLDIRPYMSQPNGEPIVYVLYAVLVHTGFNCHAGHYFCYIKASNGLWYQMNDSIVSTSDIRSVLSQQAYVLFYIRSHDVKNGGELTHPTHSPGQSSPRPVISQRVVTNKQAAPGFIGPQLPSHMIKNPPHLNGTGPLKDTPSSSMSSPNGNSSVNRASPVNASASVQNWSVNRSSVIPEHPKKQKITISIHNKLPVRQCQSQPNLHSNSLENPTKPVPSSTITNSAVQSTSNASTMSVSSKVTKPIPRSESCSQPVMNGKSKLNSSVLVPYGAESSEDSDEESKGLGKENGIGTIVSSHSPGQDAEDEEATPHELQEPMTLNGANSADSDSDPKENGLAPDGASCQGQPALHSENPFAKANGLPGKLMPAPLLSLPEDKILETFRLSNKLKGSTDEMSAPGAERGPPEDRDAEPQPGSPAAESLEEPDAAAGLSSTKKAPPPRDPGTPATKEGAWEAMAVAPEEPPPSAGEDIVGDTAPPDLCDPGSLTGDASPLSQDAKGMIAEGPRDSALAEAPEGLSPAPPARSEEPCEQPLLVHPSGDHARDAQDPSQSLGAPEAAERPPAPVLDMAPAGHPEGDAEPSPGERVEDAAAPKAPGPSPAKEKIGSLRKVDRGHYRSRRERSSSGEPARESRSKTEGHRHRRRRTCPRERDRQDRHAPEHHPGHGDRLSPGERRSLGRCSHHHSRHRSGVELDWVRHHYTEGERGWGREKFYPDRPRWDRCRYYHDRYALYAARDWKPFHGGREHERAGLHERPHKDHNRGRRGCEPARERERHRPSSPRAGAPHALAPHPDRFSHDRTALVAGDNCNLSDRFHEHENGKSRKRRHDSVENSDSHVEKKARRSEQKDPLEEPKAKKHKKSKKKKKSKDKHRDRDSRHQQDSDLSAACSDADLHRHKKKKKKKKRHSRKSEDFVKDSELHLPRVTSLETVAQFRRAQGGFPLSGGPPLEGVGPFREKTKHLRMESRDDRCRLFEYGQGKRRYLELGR
In short: (§1)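 Labelled DUBs from HEK293T lysate were NeutrAvidin-enriched, digested with LysC and trypsin, and run by diaPASEF LC-MS/MS. Before that, each 495 µg sample in Tris/CHAPS/IGEPAL buffer with protease inhibitors was treated in triplicate with fragment at 200 µM or vehicle for 3 h, then with Biotin-Ahx-Ub-VS at 0.5 µM final for 1 h. Values are average log2 ratios of fragment over vehicle by unpaired t-test, based on global-median-normalised Spectronaut label-free quantities from proteins with ≥2 unique peptides.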

USP46 = USP46 (UniProt P62068)
In short: as §1

USP47 = biological target: T2, USP47 (UniProt Q96K76)
T2 sequence (whole entry): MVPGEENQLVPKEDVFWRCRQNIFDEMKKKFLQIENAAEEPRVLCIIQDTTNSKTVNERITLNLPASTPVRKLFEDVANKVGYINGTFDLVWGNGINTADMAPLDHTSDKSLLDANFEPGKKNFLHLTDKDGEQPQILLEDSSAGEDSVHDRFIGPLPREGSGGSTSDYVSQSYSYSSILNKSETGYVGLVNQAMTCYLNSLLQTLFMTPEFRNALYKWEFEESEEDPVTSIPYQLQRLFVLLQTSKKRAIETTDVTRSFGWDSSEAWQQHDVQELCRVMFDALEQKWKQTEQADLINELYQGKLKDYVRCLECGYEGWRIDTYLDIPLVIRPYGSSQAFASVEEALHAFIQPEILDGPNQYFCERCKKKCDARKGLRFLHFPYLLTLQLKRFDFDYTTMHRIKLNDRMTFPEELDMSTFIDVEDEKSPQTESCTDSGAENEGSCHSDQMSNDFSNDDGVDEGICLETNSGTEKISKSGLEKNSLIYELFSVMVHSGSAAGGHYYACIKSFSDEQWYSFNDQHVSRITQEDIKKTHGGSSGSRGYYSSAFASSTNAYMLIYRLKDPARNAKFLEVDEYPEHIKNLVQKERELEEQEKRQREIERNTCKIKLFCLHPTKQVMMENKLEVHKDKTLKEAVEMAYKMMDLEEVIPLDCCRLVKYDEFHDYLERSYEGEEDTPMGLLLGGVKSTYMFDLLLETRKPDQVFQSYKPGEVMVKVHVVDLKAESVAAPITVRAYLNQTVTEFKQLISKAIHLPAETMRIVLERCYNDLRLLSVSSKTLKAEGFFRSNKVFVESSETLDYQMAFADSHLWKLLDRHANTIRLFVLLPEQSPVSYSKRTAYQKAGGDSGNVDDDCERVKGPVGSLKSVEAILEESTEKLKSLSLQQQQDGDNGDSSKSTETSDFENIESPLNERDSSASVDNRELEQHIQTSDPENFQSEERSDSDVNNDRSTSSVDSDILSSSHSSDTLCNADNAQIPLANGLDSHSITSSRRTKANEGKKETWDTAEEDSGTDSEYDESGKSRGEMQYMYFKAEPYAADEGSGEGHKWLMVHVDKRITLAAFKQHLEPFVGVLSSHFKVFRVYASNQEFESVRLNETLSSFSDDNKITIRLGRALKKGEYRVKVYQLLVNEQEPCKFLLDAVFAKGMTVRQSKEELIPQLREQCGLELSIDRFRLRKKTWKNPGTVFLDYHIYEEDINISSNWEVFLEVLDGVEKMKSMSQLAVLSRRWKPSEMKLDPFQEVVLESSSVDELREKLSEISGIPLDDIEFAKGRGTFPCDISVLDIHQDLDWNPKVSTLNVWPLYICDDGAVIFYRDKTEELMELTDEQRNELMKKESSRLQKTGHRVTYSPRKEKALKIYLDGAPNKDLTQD
In short: as §1

USP48 = biological target: T3, USP48 (UniProt Q86UV5)
T3 sequence (whole entry): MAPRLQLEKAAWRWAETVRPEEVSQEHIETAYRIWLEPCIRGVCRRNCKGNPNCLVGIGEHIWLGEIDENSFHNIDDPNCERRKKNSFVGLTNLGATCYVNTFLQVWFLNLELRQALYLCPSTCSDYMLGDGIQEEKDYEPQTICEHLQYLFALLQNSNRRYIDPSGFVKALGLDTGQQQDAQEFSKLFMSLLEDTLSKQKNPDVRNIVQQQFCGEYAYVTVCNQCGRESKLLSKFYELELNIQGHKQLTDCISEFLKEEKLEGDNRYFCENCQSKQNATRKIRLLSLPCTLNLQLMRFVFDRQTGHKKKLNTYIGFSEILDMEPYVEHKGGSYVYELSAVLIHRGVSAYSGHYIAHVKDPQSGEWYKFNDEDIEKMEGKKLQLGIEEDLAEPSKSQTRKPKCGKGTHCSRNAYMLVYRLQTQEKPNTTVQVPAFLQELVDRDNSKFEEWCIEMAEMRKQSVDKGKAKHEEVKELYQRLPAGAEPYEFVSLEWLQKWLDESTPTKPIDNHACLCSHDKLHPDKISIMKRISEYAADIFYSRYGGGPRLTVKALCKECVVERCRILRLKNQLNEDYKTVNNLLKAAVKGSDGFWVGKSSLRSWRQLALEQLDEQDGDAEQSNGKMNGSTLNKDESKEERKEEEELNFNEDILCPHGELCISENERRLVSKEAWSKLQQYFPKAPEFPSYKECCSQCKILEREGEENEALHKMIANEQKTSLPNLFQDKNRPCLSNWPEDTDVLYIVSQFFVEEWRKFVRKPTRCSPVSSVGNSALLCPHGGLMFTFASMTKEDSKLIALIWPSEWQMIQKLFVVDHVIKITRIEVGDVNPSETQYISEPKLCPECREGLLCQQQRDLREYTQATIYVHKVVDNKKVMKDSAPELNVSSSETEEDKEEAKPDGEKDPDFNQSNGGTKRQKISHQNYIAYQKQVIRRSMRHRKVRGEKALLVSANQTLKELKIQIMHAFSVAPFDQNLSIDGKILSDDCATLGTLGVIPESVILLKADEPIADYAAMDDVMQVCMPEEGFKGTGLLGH
In short: as §1

USP5 = biological target: T4, USP5 (UniProt P45974)
T4 sequence (whole entry): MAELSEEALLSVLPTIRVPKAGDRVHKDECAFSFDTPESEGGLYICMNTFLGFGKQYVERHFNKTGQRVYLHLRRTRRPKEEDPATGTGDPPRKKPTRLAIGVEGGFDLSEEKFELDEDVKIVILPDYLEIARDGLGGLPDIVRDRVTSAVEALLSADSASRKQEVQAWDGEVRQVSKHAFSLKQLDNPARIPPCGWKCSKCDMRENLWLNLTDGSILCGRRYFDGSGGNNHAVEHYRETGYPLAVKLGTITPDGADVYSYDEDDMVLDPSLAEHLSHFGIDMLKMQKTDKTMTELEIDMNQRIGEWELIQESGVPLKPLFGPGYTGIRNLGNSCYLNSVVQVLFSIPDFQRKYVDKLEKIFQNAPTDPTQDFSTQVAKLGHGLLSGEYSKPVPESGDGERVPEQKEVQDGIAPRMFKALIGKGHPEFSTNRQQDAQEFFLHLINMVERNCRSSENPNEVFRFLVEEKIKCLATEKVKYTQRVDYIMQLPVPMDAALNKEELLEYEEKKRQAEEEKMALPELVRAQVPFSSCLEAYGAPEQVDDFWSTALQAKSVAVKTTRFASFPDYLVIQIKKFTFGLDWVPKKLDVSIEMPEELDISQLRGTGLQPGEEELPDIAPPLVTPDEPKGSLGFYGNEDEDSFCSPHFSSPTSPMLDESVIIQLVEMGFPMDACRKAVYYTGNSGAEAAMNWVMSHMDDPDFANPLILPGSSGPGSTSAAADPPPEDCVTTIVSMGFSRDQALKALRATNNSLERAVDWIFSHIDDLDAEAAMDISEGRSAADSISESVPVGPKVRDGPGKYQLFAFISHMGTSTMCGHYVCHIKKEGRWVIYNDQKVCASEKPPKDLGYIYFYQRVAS
In short: as §1

USP54 = USP54 (UniProt Q70EL1)
In short: as §1

USP7 = USP7 (UniProt Q93009)
In short: as §1

USP8 = biological target: T5, USP8 (UniProt P40818)
T5 sequence (whole entry): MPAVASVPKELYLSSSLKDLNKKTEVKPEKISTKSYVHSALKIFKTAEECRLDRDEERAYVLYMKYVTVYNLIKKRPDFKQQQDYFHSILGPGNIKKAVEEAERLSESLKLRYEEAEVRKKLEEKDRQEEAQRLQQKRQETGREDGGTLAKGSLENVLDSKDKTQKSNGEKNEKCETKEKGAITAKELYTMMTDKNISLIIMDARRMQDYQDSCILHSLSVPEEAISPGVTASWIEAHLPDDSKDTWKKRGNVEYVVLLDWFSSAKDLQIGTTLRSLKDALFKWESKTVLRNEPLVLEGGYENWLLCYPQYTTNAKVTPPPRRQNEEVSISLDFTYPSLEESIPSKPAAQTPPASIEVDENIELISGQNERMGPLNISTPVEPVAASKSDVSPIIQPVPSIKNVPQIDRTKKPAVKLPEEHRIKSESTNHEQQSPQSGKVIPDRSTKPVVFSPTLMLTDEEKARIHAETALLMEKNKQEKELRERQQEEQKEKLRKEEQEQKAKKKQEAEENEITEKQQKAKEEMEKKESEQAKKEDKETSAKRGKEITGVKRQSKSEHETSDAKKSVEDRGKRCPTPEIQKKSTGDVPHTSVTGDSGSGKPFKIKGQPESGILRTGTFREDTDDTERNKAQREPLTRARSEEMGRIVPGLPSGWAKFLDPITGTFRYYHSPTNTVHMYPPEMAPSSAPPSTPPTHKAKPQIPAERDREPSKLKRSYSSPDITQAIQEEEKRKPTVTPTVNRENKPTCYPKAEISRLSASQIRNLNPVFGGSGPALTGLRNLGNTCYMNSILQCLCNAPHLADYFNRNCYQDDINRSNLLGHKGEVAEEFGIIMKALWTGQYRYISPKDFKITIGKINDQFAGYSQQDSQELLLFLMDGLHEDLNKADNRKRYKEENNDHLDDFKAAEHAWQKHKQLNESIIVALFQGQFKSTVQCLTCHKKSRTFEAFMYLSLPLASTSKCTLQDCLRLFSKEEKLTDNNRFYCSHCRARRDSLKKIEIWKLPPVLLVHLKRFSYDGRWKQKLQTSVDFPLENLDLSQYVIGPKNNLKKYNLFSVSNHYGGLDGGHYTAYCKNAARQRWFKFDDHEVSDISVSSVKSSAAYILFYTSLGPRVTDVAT
In short: as §1

USP9X = USP9X (UniProt Q93008)
In short: as §1

UniProt O00487 = biological target: UniProt O00487
In short: as §1

Measured: log2 ratio of Biotin-Ahx-Ub-VS probe labelling

Chain of USP54 (Q70EL1 whole entry): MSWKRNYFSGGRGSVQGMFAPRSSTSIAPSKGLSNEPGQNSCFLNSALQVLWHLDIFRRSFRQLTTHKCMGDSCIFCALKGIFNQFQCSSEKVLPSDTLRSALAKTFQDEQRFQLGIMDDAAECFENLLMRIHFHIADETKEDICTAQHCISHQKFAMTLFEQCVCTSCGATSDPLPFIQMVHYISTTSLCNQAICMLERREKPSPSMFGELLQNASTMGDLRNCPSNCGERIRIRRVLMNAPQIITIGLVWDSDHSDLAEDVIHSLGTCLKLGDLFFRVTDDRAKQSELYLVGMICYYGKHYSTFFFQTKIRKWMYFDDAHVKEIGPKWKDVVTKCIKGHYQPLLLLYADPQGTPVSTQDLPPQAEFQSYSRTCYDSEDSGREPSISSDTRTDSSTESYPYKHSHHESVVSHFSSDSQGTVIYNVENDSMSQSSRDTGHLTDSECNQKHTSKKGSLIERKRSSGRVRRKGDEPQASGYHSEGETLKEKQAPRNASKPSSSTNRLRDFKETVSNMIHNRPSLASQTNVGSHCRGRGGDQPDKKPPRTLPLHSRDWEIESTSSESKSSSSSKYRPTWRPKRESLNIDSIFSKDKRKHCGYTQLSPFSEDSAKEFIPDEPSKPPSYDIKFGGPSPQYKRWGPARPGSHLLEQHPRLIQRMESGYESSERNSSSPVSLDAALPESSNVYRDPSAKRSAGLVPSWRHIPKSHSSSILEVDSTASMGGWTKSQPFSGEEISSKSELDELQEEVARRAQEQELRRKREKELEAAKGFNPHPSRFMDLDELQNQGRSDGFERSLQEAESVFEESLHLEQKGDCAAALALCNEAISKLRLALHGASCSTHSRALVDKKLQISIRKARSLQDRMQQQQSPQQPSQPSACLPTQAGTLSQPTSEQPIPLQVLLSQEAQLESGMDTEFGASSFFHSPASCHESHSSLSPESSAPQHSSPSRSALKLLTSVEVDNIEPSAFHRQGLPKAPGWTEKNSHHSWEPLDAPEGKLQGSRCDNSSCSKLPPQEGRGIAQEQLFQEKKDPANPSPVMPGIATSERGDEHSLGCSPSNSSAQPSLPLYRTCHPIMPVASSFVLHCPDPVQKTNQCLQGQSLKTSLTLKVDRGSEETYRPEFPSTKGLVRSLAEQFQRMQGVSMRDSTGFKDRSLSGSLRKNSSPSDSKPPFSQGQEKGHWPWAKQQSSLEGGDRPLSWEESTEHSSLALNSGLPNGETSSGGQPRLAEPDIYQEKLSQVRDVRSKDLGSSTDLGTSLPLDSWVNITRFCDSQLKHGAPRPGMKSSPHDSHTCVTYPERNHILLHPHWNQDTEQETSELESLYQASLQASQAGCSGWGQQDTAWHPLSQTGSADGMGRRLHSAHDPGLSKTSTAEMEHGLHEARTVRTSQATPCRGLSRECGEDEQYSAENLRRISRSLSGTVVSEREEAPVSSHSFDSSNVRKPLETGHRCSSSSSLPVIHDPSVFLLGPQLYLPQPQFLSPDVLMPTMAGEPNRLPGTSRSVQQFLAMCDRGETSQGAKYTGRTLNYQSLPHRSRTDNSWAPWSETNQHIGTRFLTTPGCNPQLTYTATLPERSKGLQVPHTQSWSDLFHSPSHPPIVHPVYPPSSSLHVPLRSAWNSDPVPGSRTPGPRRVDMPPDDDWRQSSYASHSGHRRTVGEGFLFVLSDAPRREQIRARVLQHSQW
Chain of USP7 (Q93009 whole entry, looked up): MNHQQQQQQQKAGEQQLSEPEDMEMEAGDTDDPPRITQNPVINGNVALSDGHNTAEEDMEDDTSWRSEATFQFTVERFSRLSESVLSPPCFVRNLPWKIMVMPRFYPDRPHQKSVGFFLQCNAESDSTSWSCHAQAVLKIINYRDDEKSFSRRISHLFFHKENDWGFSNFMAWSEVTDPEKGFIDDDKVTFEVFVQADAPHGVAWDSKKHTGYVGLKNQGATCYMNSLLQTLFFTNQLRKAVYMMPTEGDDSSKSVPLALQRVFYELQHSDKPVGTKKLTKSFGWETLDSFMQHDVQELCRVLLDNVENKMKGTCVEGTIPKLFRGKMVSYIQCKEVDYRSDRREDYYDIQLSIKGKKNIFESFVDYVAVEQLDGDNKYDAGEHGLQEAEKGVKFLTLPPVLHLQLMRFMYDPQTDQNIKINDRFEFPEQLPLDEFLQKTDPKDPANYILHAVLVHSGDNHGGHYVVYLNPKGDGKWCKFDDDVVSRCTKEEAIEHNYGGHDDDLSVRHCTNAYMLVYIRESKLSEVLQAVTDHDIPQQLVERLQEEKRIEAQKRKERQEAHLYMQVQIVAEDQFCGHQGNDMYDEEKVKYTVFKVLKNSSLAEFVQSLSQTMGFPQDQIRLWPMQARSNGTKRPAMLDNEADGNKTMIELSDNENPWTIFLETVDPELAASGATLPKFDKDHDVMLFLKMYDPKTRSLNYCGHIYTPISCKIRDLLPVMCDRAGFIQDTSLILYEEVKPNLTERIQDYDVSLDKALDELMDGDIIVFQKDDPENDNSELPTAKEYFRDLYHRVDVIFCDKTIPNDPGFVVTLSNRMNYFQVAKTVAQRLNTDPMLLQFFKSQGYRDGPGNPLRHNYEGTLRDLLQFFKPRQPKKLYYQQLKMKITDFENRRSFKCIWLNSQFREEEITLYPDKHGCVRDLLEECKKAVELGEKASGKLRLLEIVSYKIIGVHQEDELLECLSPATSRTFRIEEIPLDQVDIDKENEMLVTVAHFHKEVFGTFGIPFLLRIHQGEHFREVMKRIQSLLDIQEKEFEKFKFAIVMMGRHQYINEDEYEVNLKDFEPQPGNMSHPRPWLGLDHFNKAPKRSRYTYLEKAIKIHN
Chain of USP46 (P62068 whole entry): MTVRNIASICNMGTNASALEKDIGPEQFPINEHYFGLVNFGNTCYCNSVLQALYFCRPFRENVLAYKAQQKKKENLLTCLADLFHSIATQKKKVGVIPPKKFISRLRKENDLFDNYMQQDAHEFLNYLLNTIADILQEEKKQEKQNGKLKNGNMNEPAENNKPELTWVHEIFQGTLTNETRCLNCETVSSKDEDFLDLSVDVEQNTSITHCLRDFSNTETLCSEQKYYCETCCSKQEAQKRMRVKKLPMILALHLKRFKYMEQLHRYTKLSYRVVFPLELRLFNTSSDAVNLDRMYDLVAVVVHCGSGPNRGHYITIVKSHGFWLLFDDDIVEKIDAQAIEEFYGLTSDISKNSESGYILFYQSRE
Chain of UniProt O00487 (O00487 whole entry): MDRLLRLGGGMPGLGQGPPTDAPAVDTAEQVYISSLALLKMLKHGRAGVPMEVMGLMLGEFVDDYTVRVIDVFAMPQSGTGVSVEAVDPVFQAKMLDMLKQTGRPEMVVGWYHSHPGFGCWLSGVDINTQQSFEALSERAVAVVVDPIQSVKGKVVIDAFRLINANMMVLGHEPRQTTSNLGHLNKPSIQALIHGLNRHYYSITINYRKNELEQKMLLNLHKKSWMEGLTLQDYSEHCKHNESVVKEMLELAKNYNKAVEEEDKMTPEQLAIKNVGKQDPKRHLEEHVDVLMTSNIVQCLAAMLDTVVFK

CC1Cc2ccccc2N1C(=O)CCl (stereo not given)
inactive: USP42 -0.0391 | USP46 -0.226 | USP47 -0.675 | USP48 -0.686 | USP5 0.363 | USP54 0.538 | USP8 -0.238 | USP9X -0.267 | UniProt O00487 -0.194
active: USP7 -1.33

From the supplement of paper PMC11732987, “Enantioselective OTUD7B fragment discovery through chemoproteomics screening and high-throughput optimisation” (Communications Chemistry, 2025)
